Experimental data reported in PubChem BioAssay AID488837 (National Center for Advancing Translational Sciences (NCATS), 2010).
The campaign covered roughly 330,000 compounds. About 20 (0.006%) were called active. Not shown: some 1% with an inconclusive outcome. The call rests on the fitted dose curve; in most records, active means well fitted inhibition curve with a large enough effect; inconclusive means small, poorly fitted or top-dose-only effect, or effect the other way; inactive means flat fitted curve, though single readings scatter. The entries come from a sample that favours actives as a whole.

Molecular target: Protein phosphatase EYA2 (Homo sapiens) (UniProt O00167)
Assay: qHTS Assay for Inhibitors of the Phosphatase Activity of Eya2
Settings: recombinant Eya2, OMFP fluorescence dephosphorylation (OMFP is methylfluorescein phosphate); series mostly up to 76.9 µM
Description: The Eya family of proteins are essential co-activators of the Six1 transcription factor. Six1 is a developmental gene that is abnormally re-expressed in a large percentage of breast cancers. This over-expression plays a causal role in the initiation and metastatic development of breast cancers. The Eya family of proteins was also found to contain a unique HAD phosphatase domain with protein tyrosine phosphatase activity which can potentially play a role in Six1-mediated breast tumorigenesis. […] We have developed and optimized a 1536 well fluorescence-based HTS assay targeting the phosphatase activity of Eya2. Inhibitors found against Eya2 could serve as potential therapeutic tools to inhibit Six1-mediated breast tumorigenesis and to increase the efficiency of radiation and certain chemo therapy. These inhibitors could also be used as chemical probes to study the function of Eya2's phosphatase activity and its role in Six1-mediated breast tumorigenesis.
The Eya2 enzyme was kindly provided by the laboratory of Dr. Rui Zhao. The 3-O-methyl-fluorescein phosphate (OMFP) substrate and all buffer reagents were purchased from Sigma Aldrich. qHTS Assay Setup: 1. Buffer- 50 mM HEPES pH 7.5, 50 mM NaCl, 5 uM MgCl2, 0.05% BSA, 1 mM DTT. 2. OMFP Stock- 10 mM solution prepared in 100% DMSO and stored in single use aliquots at -20C. Assay Procedure- 1. Dispense 1.5 ul per well of Eya2 at 0.2 uM in black medium binding 1536 well Greiner plate 2. Transfer 23 nl of compound and control compound (EGTA) to plate 3. Incubate at ambient for 10 minutes 4. Dispense 1.5 ul per well of OMFP at 50 uM 5. Incubate at ambient for 10 minutes 6. Read on ViewLux using Excitation = 485 nm, Emission = 525 nm
On the % scale 0 is the no-effect control and ±100 the full control effect; potency means the concentration at half of the fitted maximal effect.

Chain of Protein phosphatase EYA2 (Homo sapiens) (O00167 whole entry, looked up): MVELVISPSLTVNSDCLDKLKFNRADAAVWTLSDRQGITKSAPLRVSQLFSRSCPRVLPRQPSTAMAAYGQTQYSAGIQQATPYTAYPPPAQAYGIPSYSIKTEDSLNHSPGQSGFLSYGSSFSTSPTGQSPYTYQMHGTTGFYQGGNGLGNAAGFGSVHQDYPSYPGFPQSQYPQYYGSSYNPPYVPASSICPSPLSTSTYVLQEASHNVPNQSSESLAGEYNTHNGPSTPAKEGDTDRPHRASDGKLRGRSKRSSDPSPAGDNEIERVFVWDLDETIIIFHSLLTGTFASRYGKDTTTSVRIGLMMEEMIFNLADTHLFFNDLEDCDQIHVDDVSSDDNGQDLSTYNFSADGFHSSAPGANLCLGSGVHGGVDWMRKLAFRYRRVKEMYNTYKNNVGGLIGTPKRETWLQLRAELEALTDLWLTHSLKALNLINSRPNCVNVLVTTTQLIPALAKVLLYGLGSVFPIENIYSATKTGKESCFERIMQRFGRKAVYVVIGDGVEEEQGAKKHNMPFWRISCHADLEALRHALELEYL

activity, negative = inhibition, inactive:
COc1ccc(-n2nc3c(c2NC(=O)c2ccc(N4C(=O)CCC4=O)cc2)CSC3)cc1
N#Cc1cccc(OC(=O)c2ccc3c(=O)n4c(nc3c2)CCC4)c1
c1cc(-n2cnnn2)ccc1NC1=NCCC1
COn1c(=O)c(=O)n(OC)c2ccccc21
CC(C)(C)c1cc2cccnc2n1Cc1ccccc1
Cc1cccc(C)c1NC(=S)N1CCCCCC1
C#CCOCCOCCOCCNc1nc(N2CCN(C(=O)CCCCCCCCCCNC(=O)Cn3cc(CCCCCN)nn3)CC2)nc(N2CCN(C(=O)CCCCCCCCCCNC(=O)[C@H](CO)n3cc(CCCSC)nn3)CC2)n1
CN(C)CCOc1cccc(Br)c1
CSc1cccc(NC(=O)CN2C(=O)COc3ccc(S(=O)(=O)N4CCOCC4)cc32)c1
CCN(CC)c1ccc(S(=O)(=O)N2CCOCC2)cc1NC(=O)CSc1cccc[n+]1[O-]
Nc1ncnc2c1c(I)cn2[C@@H]1C[C@H](N)[C@@H](O)[C@H]1O
CCOc1cc(-c2noc(CCCC(=O)NC3CCCCC3)n2)ccc1OC
Cc1nnnn1/C(=C\c1ccccc1)C(=O)OCC(=O)N1CC2(C)CC1CC(C)(C)C2 (stereo not given)
CN(C)S(=O)(=O)c1ccc(N2CCCC2)c(C(=O)NCc2ccccc2)c1
COc1ccc(OC)c2c1sc(=NC(=O)CN1C(=O)CCC1=O)n2C
COCc1cc(=O)[nH]c(SC)n1
C=CCC[C@@H](Cc1ccc(F)cc1)C(=O)OC[C@H](Cc1c[nH]c2ccccc12)NC(=O)[C@@H](CC=C)CC(=O)N(CCO)Cc1ccccc1
CC(=O)/C(C)=N/O
O=C(Cc1ccccc1Cl)N1CCN(c2ccccn2)CC1
N#C/C(=C\N1CCOCC1)S(=O)(=O)c1ccc(Cl)cc1
COc1ccc(CCc2nnc(CCC(=O)NCc3cnn(-c4ccccc4C)c3)o2)cc1
CCN(CC)P(=O)(C(NC(=O)OC)C(F)(F)C(F)(F)C(F)(F)C(F)F)N(CC)CC (stereo not given) -3.75% [at 15.4 µM]
O=C(COc1ccc([N+](=O)[O-])cc1)Nc1cccc(C(=O)Nc2ccccc2C(=O)O)c1
CCCN1Cc2cccc(C(=O)Nc3ccc(S(=O)(=O)N4CCCCCC4)cc3)c2C1=O
CCOC(=O)C1CN(S(=O)(=O)c2ccc(F)cc2)C1
COc1ccc(C(=O)OCc2cc(=O)n3ccsc3n2)cc1F
O=S(=O)(Nc1ccc2nc(-c3ccco3)[nH]c2c1)c1ccccc1
CCN1CCN(c2nc(Nc3cc(OC)ccc3OC)nc(Nc3cc(OC)ccc3OC)n2)CC1
Cc1ccc(S(=O)(=O)N2CCC(Oc3ccc(-n4cnnn4)cc3)CC2)cc1
CCOc1cc(/C=C2/N=C(c3ccc(C(C)(C)C)cc3)OC2=O)cc(Cl)c1OS(C)(=O)=O
N#CCC(=O)NC(=O)NCC1CC1
CCC(CC)C(=O)Nc1ccc(S(=O)(=O)Nc2nccs2)cc1
Clc1cccc(Cl)c1Cn1nnc(-c2cccs2)n1
CC(O)c1cccc(NC(=O)Cc2cccc3ccccc23)c1 (stereo not given)
O=S1(=O)CCC(NC(=S)SCc2ccccc2Br)C1 (stereo not given)
CCOc1ccc(CCNC(=O)CN2C(=O)NC3(CCc4ccccc43)C2=O)cc1OCC (stereo not given)
Cc1snc(SCc2c(F)cccc2Cl)c1C#N
C#CCOCCOCCOCCNc1nc(N2CCN(C(=O)CCCCCCCCCCNC(=O)[C@H](CCCCN)n3cc(C)nn3)CC2)nc(N2CCN(C(=O)CCCCCCCCCCNC(=O)[C@H](CO)n3cc(CCCSC)nn3)CC2)n1
N#CCSc1nc(-c2ccccc2)nc2ccc(F)cc12
O=S(=O)(c1ccc(Cl)cc1)c1nc(-c2ccccc2F)oc1NCCN1CCOCC1
C=CCC1(CC=C)CCCN1C(=O)c1cc(COc2ccc(-n3cncn3)cc2)on1
CCC(=O)Nc1cc(C(F)(F)F)ccc1N1CCCC1
Cc1c(C#N)c2ncn(CC#N)c(=O)c2n1-c1ccccc1
CCOc1ccc(CCNC(=O)COC(=O)c2ccc(F)c(S(=O)(=O)N3CCOCC3)c2)cc1OCC
CCCCn1c(N)c(N(CC(C)C)C(=O)c2ccc(Br)o2)c(=O)[nH]c1=O
Cc1cccc(C)c1NC(=O)C1CCCN1C(=O)OC(C)(C)C (stereo not given)
COC(=O)c1ccc(CSc2ccc3nnc(-c4ccccc4)n3n2)o1
O=C(CSc1ccccc1F)NC1CCS(=O)(=O)C1 (stereo not given)
CC(CC(=O)Nc1ccc(F)cc1F)S(=O)(=O)c1ccc2c(c1)NC(=O)CO2 (stereo not given)
CN1CCN(C(=O)c2ccccc2NC(=O)COc2ccccc2Cl)CC1
Cn1c2ccc(F)cc2c2nnc(NN)nc21
COc1ccc(-c2cc(C(F)(F)F)nc(S(C)(=O)=O)n2)cc1OC
Cc1ccccc1-n1nnnc1SCCCC(=O)c1ccc(F)cc1
CN(C(=O)CSc1nnc(-c2n[nH]c3ccccc23)o1)c1ccccc1
Cc1ccc(-n2cc(CN(C)Cc3nccn3C)c(-c3cccc(C)c3)n2)cc1
Cc1ccc(CC2C(=O)N(c3ccc(F)cc3)C(=O)C2C)cc1 (stereo not given)
Cc1ccc(C2(C(F)(F)F)N=C3Sc4cc(C)cc(C)c4N3C(=O)N2)cc1 (stereo not given)
COc1cc(NC(=O)c2ccccc2NS(=O)(=O)c2ccc(Cl)s2)cc(OC)c1
CCCCCCCNc1nc(Cl)nc(NCCO)n1
COc1ccc(OCCCC(=O)Nc2cccc(S(=O)(=O)N3CCCCCC3)c2)cc1
O=S(=O)(/C=C/c1ccccc1)NCCc1ccccn1
Cc1ccc(NC(=O)CCNC(=O)c2ccc([N+](=O)[O-])cc2)cc1S(=O)(=O)N1CCOCC1
CCC1Sc2ccc(S(=O)(=O)CCC(=O)NCc3cccs3)cc2NC1=O (stereo not given)
CN(C)C(=O)CCc1ccc2c3c([nH]c2c1)[C@]1(C)[C@@H](C(=O)N2CCOCC2)C[C@H](CC(=O)NCCc2ccccn2)C(=O)N1CC3
O=C(NCCCCO)C(F)(F)C(F)(F)C(F)(F)C(=O)NCCCCO
Cc1cc(C)c(C)c(S(=O)(=O)N[C@@H](C)C(=O)OC(C)C(=O)NC(N)=O)c1C (stereo not given in full)
COc1cc(C)c(S(=O)(=O)N2CCOCC2)c(C)c1C
CC1=CC2=NC(=O)CC(C)(C(=O)N(CC(=O)NC(C)(C)C)Cc3ccccc3)N2C=C1 (stereo not given)
CSc1ccccc1N1CCN(CCCCCC(=O)NC2CCCc3ccccc32)CC1 (stereo not given)
Cc1ccc(OCc2nnc(NC(=O)OCC(C)C)s2)cc1
CC1CC2C3CCC4=CC(=O)C=C[C@]4(C)[C@@]3(F)[C@@H](O)C[C@]2(C)[C@@]1(O)C(=O)CO (stereo not given in full)
CN(C)/C(CN1CCCCC1)=C1\N=C(c2ccccc2)OC1=O
O=C(CNC(=O)OCc1ccccc1)Oc1cc2oc(=O)cc(-c3ccccc3)c2cc1Cl
Cc1cccc(Nc2nnc(SCC(=O)c3c(N)n(C4CC4)c(=O)[nH]c3=O)s2)c1C
O=C(OC1CCOC1=O)c1ccc(-c2nc3ccccc3s2)s1 (stereo not given)
O=C(NC1CCCC1)C(c1ccco1)N(C(=O)c1ccco1)c1ccc(F)cc1 (stereo not given)
OCc1n[nH]c(CO)n1
CCc1cccc(C)c1N1C(=O)CN(Cc2ccccc2)C1=S
CSc1ccc(Cl)c(C(=O)OCC(=O)N2CCNC2=O)c1
N=c1ccn(CC(=O)NC(N)=O)c2ccccc12
Cc1cc(=O)[nH]c(N/N=C/c2c(C)nn(-c3ccccc3Cl)c2Cl)n1
O=S(=O)(Nc1ccccc1Cl)c1cccc2nsnc12
Cc1cc(C(F)F)nn1CC(=O)NC1CCCCCC1
Cn1c(-c2ccc(F)cc2)cc2onc(-c3ccccc3Cl)c2c1=O
CSCCC(NS(=O)(=O)c1ccc2c(c1)oc(=O)n2C)C(=O)NCc1ccccc1 (stereo not given)
CCn1ccnc1CN(C)C(=O)c1ccc2nc(Cc3ccc(OC)cc3)oc2c1
COC(=O)[C@]1(Cc2ccccc2)N[C@H](CN(C)S(=O)(=O)c2ccc(OC(F)(F)F)cc2)[C@@H]2C(=O)N(Cc3ccccc3)C(=O)[C@@H]21
O=C(NCc1cc(C(F)(F)F)cc(C(F)(F)F)c1)C1CC(c2cccc(F)c2)=NO1 (stereo not given)
Cc1noc(NS(=O)(=O)c2ccc(NC(=O)c3oc4ccc(F)cc4c3C)cc2)c1C
Cc1ccc(CCn2c3c(c4ccccc42)CN(C)CC3)cn1
COC(=O)C1CCCCN1C(=O)c1ccc(OC2CCN(C(C)=O)CC2)c(OC)c1 (stereo not given)
COc1ccc(-c2nc3ccccc3n2CCC(C)C)cc1OC
COc1ccc(C(C#N)Nc2ccc(C)cc2)cc1 (stereo not given)
CCOc1ccc(NC(=O)C(C)N2C(=O)c3ccccc3C2=O)cc1 (stereo not given)
CCc1noc(C)c1C(=O)N1CCCSC1=Nc1ccccc1OC
N/C(=N\OS(=O)(=O)c1cccc([N+](=O)[O-])c1)c1ccncc1
C=CCOc1ccc(C(=O)Nc2ccccc2C(=O)N2CCCC2)cc1
CC(C)NC(=O)NCCCCCCS(C)=O (stereo not given)
CC(C)(O)C#Cc1ncc(C(F)(F)F)cc1Cl

Potency, active:
C#CCOCCOCCOCCNc1nc(N2CCN(C(=O)CCCCCCCCCCNC(=O)[C@H]([C@@H](C)CC)n3cc(CCCCN=C(N)N)nn3)CC2)nc(N2CCN(C(=O)CCCCCCCCCCNC(=O)[C@H](CO)n3cc(CCCSC)nn3)CC2)n1 31.6 µM
